Data: PubChem BioAssay AID1159580 (chemical genetic matrix, 2015)
In all, about 5,500 compounds went through this assay and about 2,000 (36%) were called active. About 18% were inconclusive and are not listed. Rule as the data show it: active = normalized growth mostly below about 0.91 (no sharp cut-off); inconclusive = no clear call, values can overlap the other calls; inactive = mostly above about 0.92. This is one part of the list.

Assay: chemical genetic growth profiling, strain panel (AID 1159580);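 also: tested at 20 µM; growth read once vehicle control cultures reached saturation at 30 °C; 1 = growth at the plate median or of vehicle wells; lower values mean less growth of the strain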
Conditions: growth OD

Measured: normalized growth

COc1ccc(C(=O)c2ccccc2)c(O)c1
active: S. cerevisiae deletion strains, locus YJR075W, strain HOC1, hits give low values 0.848 | S. cerevisiae deletion strains, locus YKL009W, strain mrt4, hits give low values 0.835 | S. cerevisiae deletion strains, locus YKL068W, hits give low values 0.91 | S. cerevisiae deletion strains, locus YKL085W, strain MDH1 (second series), hits give low values 0.895 | S. cerevisiae deletion strains, locus YKL085W, strain MDH1, hits give low values 0.895 | S. cerevisiae deletion strains, locus YKL160W, strain elf1, hits give low values 0.764 | S. cerevisiae deletion strains, locus YKL190W, strain CNB1, hits give low values 0.913 | S. cerevisiae deletion strains, locus YKR001C, strain vps1, hits give low values 0.553 | S. cerevisiae deletion strains, locus YKR026C, strain gcn3, hits give low values 0.804 | S. cerevisiae deletion strains, locus YKR091W, strain srl3, hits give low values 0.874 | S. cerevisiae deletion strains, locus YLL001W, strain dnm1, hits give low values 0.734 | S. cerevisiae deletion strains, locus YLL026W, hits give low values 0.841 | S. cerevisiae deletion strains, locus YLL041C, strain sdh2, hits give low values 0.861 | S. cerevisiae deletion strains, locus YLR027C, strain aat2, hits give low values 0.807 | S. cerevisiae deletion strains, locus YLR039C, strain RIC1, hits give low values 0.441 | S. cerevisiae deletion strains, locus YLR102C, strain apc9, hits give low values 0.906 | S. cerevisiae deletion strains, locus YLR113W, strain HOG1, hits give low values 0.836 | S. cerevisiae deletion strains, locus YLR221C, strain rsa3, hits give low values 0.74 | S. cerevisiae deletion strains, locus YLR258W, strain gsy2, hits give low values 0.815 | S. cerevisiae deletion strains, locus YLR262C, strain YPT6 (second series), hits give low values 0.408 | S. cerevisiae deletion strains, locus YLR262C, strain YPT6, hits give low values 0.526 | S. cerevisiae deletion strains, locus YLR320W, strain mms22, hits give low values 0.542 | S. cerevisiae deletion strains, locus YLR330W, strain CHS5, hits give low values 0.916 | S. cerevisiae deletion strains, locus YLR342W, strain FKS1 (second series), hits give low values 0.763 | S. cerevisiae deletion strains, locus YLR342W, strain FKS1, hits give low values 0.815 | S. cerevisiae deletion strains, locus YLR370C, strain arc18, hits give low values 0.77 | S. cerevisiae deletion strains, locus YLR384C, strain iki3, hits give low values 0.843 | S. cerevisiae deletion strains, locus YLR418C, strain cdc73, hits give low values 0.625 | S. cerevisiae deletion strains, locus YML032C, strain rad52, hits give low values 0.871 | S. cerevisiae deletion strains, locus YML120C, strain ndi1, hits give low values 0.762 | S. cerevisiae deletion strains, locus YML124C, strain tub3, hits give low values 0.899 | S. cerevisiae deletion strains, locus YMR058W, strain fet3, hits give low values 0.732 | S. cerevisiae deletion strains, locus YMR078C, strain ctf18, hits give low values 0.876 | S. cerevisiae deletion strains, locus YMR125W, strain sto1, hits give low values 0.825 | S. cerevisiae deletion strains, locus YMR129W, hits give low values 0.856 | S. cerevisiae deletion strains, locus YMR205C, strain PFK2, hits give low values 0.567 | S. cerevisiae deletion strains, locus YMR223W, strain ubp8, hits give low values 0.774 | S. cerevisiae deletion strains, locus YMR231W, strain pep5, hits give low values 0.877 | S. cerevisiae deletion strains, locus YMR263W, strain SAP30, hits give low values 0.878 | S. cerevisiae deletion strains, locus YNL071W, strain lat1, hits give low values 0.538 | S. cerevisiae deletion strains, locus YNL209W, strain ssb2, hits give low values 0.906 | S. cerevisiae deletion strains, locus YNL233W, strain BNI4, hits give low values 0.833 | S. cerevisiae deletion strains, locus YNL248C, strain rpa49, hits give low values 0.639 | S. cerevisiae deletion strains, locus YNL271C, strain bni1, hits give low values 0.882 | S. cerevisiae deletion strains, locus YNL298W, strain CLA4, hits give low values 0.859 | S. cerevisiae deletion strains, locus YNL307C, strain MCK1, hits give low values 0.538 | S. cerevisiae deletion strains, locus YNL322C, strain KRE1 (second series), hits give low values 0.862 | S. cerevisiae deletion strains, locus YNR049C, strain mso1, hits give low values 0.838 | S. cerevisiae deletion strains, locus YOL006C, strain TOP1, hits give low values 0.474 | S. cerevisiae deletion strains, locus YOL147C, strain pex11, hits give low values 0.846 | S. cerevisiae deletion strains, locus YOR001W, strain rrp6, hits give low values 0.712 | S. cerevisiae deletion strains, locus YOR070C, strain gyp1, hits give low values 0.857 | S. cerevisiae deletion strains, locus YOR080W, strain dia2, hits give low values 0.867 | S. cerevisiae deletion strains, locus YOR083W, strain WHI5, hits give low values 0.73 | S. cerevisiae deletion strains, locus YOR106W, strain vam3, hits give low values 0.682 | S. cerevisiae deletion strains, locus YOR136W, strain idh2, hits give low values 0.912 | S. cerevisiae deletion strains, locus YOR144C, strain elg1, hits give low values 0.897 | S. cerevisiae deletion strains, locus YOR184W, strain ser1, hits give low values 0.476 | S. cerevisiae deletion strains, locus YOR265W, strain rbl2, hits give low values 0.845 | S. cerevisiae deletion strains, locus YOR270C, strain vph1, hits give low values 0.419 | S. cerevisiae deletion strains, locus YOR290C, strain snf2, hits give low values 0.784 | S. cerevisiae deletion strains, locus YOR316C, strain cot1, hits give low values 0.903 | S. cerevisiae deletion strains, locus YPL051W, strain arl3, hits give low values 0.647 | S. cerevisiae deletion strains, locus YPL078C, strain atp4, hits give low values 0.599 | S. cerevisiae deletion strains, locus YPL106C, strain sse1, hits give low values 0.845 | S. cerevisiae deletion strains, locus YPL240C, strain hsp82, hits give low values 0.858 | S. cerevisiae deletion strains, locus YPL256C, strain CLN2, hits give low values 0.818 | S. cerevisiae deletion strains, locus YPR119W, strain clb2, hits give low values 0.888 | S. cerevisiae deletion strains, locus YPR141C, strain kar3, hits give low values 0.892 | S. cerevisiae deletion strains, locus YPR163C, strain tif3, hits give low values 0.844 | S. cerevisiae deletion strains, locus YPR167C, strain met16, hits give low values 0.898 | S. cerevisiae deletion strains, strain wtn01, hits give low values 0.872
inactive: S. cerevisiae deletion strains, locus YLR058C, strain SHM2, hits give low values 0.945 | S. cerevisiae deletion strains, locus YLR268W, strain sec22, hits give low values 0.917 | S. cerevisiae deletion strains, locus YLR357W, strain rsc2, hits give low values 0.857 | S. cerevisiae deletion strains, locus YLR371W, strain rom2, hits give low values 0.918 | S. cerevisiae deletion strains, locus YML016C, strain PPZ1, hits give low values 0.932 | S. cerevisiae deletion strains, locus YMR307W, strain GAS1, hits give low values 0.62 | S. cerevisiae deletion strains, locus YNL067W, strain RPL9B, hits give low values 0.889 | S. cerevisiae deletion strains, locus YNL128W, strain TEP1, hits give low values 0.934 | S. cerevisiae deletion strains, locus YNL153C, strain GIM3, hits give low values 0.937 | S. cerevisiae deletion strains, locus YNL183C, strain NPR1, hits give low values 0.851 | S. cerevisiae deletion strains, locus YNL250W, strain rad50, hits give low values 0.915 | S. cerevisiae deletion strains, locus YNL322C, strain KRE1, hits give low values 0.93 | S. cerevisiae deletion strains, locus YNR052C, strain pop2, hits give low values 0.923 | S. cerevisiae deletion strains, locus YOL012C, strain htz1 1.24 | S. cerevisiae deletion strains, locus YOR061W, strain CKA2, hits give low values 0.936 | S. cerevisiae deletion strains, locus YOR069W, strain VPS5, hits give low values 0.959 | S. cerevisiae deletion strains, locus YOR231W, strain MKK1, hits give low values 0.878 | S. cerevisiae deletion strains, locus YPL055C, strain LGE1, hits give low values 0.773 | S. cerevisiae deletion strains, locus YPL241C, strain CIN2, hits give low values 0.94 | S. cerevisiae strains, strain wild type, hits give low values 0.911
